Calls of active or inactive are those of the source. Calls follow the shape of the dose curve; as a rule, active = well fitted curve in the direction sought with a large enough effect; inconclusive = small, poorly fitted or top-dose-only effect, or another doubt; inactive = no such curve, though single readings can be large or run the other way.

The experiment in a line: Validation qHTS assay for inhibitors of Activation Induced Cytidine Deaminase (AID): UDG Counterscreen signal (AID 1347427). Also: 0% is about no effect. As to conditions: biochemical UDG counterscreen, fluorescence signal; series mostly up to 115 µM; activity, negative = inhibition: at the top concentration. Put shortly:
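Counterscreen read of UDG activity (2 U/mL, 4/3x) in the FRET deamination format with AID (1 uM, 4/3x), DJC20/DJC23 substrates (250 nM, 4x), 4 h at room temperature. NaOH stop, fluorescence at 560 ex/665 em.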
On the technique in general: In qHTS, concentration-response curves come from the screen itself.
Consider `CCCn1c(=O)c2[nH]c(C3CCCC3)nc2n(CCCOC(=O)c2ccc(S(=O)(=O)F)cc2)c1=O`, for which the “activity, negative = inhibition” value is 11.3% (inactive). On to `Cc1[nH]c2ccc(O)cc2c1CCN`, for which the “activity, negative = inhibition” value was -1.57% (inactive). Take `C[N+]1(C)CCOC(O)(c2ccc(-c3ccc(C4(O)C[N+](C)(C)CCO4)cc3)cc2)C1` (stereo not given): the “activity, negative = inhibition” value is 8% (inactive). The value for `CCCN(CCC)C1CCc2cccc(O)c2C1` (stereo not given) was 13.5% (inactive); that for `CCN1C[C@@]2(COC)C3[C@@H](OC)C4[C@@H]1C3([C@@H]1C[C@]3(O)[C@H](OC(=O)c5ccccc5)[C@@H]1[C@]4(OC(C)=O)[C@@H](O)[C@@H]3OC)[C@H](OC)C[C@H]2O` was 13.2% (inactive); that for `C[C@@H]1O[C@@H](O[C@H]2C[C@@H](O)[C@]3(CO)[C@@H]4C(CC[C@]3(O)C2)[C@@]2(O)CC[C@H]([C@@H]3COC(=O)C3)[C@@]2(C)C[C@H]4O)[C@H](O)[C@H](O)[C@H]1O` (stereo not given in full) was 10.2% (inactive). For the compound `CCCN1CCc2cc(O)cc3c2[C@H]1Cc1ccc(O)c(O)c1-3`, the “activity, negative = inhibition” value is 10.1% (inactive). As to `C[C@H](Cc1ccc2c(c1)OC(C(=O)O)(C(=O)O)O2)NC[C@H](O)c1cccc(Cl)c1`, the “activity, negative = inhibition” value is 10.4% (inactive).

In the case of `Clc1cc(I)cc(Cl)c1NC1=NCCN1`, the “activity, negative = inhibition” value was 9.96% (inactive). For `CC(=O)c1c(O)c(C)c(O)c(Cc2c(O)c3c(c(C(=O)/C=C/c4ccccc4)c2O)OC(C)(C)C=C3)c1O`, the “activity, negative = inhibition” value is -16.2% (inactive). The value for `COc1ccc2[nH]cc(CCN)c2c1` was 3.26% (inactive); that for `N=C(N)c1ccc(CS(=O)(=O)F)cc1` was 16.6% (inactive). The same measure for `COc1ccc2[nH]c3c(c2c1)CCNC3`: 10.8% (inactive). `CC(N)Cc1c[nH]c2ccc(OCc3cccs3)cc12` (stereo not given): the “activity, negative = inhibition” value is 4.57% (inactive). The same measure for `CN1CCc2cccc(Cl)c2CC1`: 7.39% (inactive).

The values are drawn from PubChem BioAssay (NCATS).
